Measured values as given in PubChem BioAssay AID1159580 (chemical genetic matrix, 2015).
Hit rate of the full screen: of about 5,500 compounds, about 2,000 (36%) were called active. Not shown: some 18% with an inconclusive outcome. The list shows a part of the results. Unmarked numbers belong to inactive results. Rule as the data show it: active = normalized growth mostly below about 0.91 (no sharp cut-off); inconclusive = no clear call, values can overlap the other calls; inactive = mostly above about 0.92.

Assay: chemical genetic growth profiling, strain panel (AID 1159580);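 also: tested at 20 µM; growth read once vehicle control cultures reached saturation at 30 °C; 1 = growth at the plate median or of vehicle wells; lower values mean less growth of the strain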
Conditions: S. cerevisiae deletion strains, growth OD
[1] = locus YJR075W, strain HOC1, active compounds read low
[2] = locus YMR307W, strain GAS1, active compounds read low
[3] = locus YNL322C, strain KRE1, active compounds read low

COC(=O)C(O)[C@H]1C(C)(C)[C@@H](OC(C)=O)[C@@H]2CC3=C4CC(=O)O[C@@H](c5ccoc5)[C@]4(C)CCC3[C@@]1(C)C2=O (stereo not given in full)
normalized growth (locus YBR021W, strain FUR4, active compounds read low): 0.99
normalized growth (locus YBR229C, strain ROT2, active compounds read low): 0.996
normalized growth (locus YCL029C, strain bik1, active compounds read low): 1.02
normalized growth (locus YDL035C, strain GPR1, active compounds read low): 0.994
normalized growth (locus YDL074C, strain BRE1, active compounds read low): 0.941
normalized growth (locus YDL101C, strain DUN1, active compounds read low): 1.01
normalized growth (locus YDL185W, strain tfp1, active compounds read low): 1.01
normalized growth (locus YDL192W, strain arf1, active compounds read low): 0.986
normalized growth (locus YDR101C, strain arx1, active compounds read low): 1.01
normalized growth (locus YDR162C, strain NBP2, active compounds read low): 0.963
normalized growth (locus YDR318W, strain mcm21, active compounds read low): 0.989
normalized growth (locus YDR388W, active compounds read low): 1
normalized growth (locus YDR502C, strain sam2, active compounds read low): 1
normalized growth (locus YER110C, active compounds read low): 1
normalized growth (locus YER155C, strain BEM2, active compounds read low): 1.01
normalized growth (locus YER167W, strain BCK2, active compounds read low): 0.986
normalized growth (locus YGL078C, strain dbp3, active compounds read low): 1.01
normalized growth (locus YGL086W, strain mad1, active compounds read low): 0.979
normalized growth (locus YGL248W, strain PDE1, active compounds read low): 0.992
normalized growth (locus YGR135W, strain pre9, active compounds read low): 0.97
normalized growth (locus YGR252W, strain gcn5, active compounds read low): 0.989
normalized growth (locus YHR079C, strain IRE1 (second series), active compounds read low): 1
normalized growth (locus YHR094C, strain hxt1, active compounds read low): 1
normalized growth (locus YHR129C, strain ARP1, active compounds read low): 0.989
normalized growth (locus YHR200W, strain rpn10, active compounds read low): 1
normalized growth (locus YIL066C, strain RNR3, active compounds read low): 0.981
normalized growth (locus YIL073C, strain SPO22, active compounds read low): 1
normalized growth (locus YIL125W, strain kgd1, active compounds read low): 1.01
normalized growth (locus YIR030C, strain dcg1, active compounds read low): 1.01
normalized growth (locus YJL095W, strain BCK1, active compounds read low): 0.915
normalized growth (locus YJL134W, strain LCB3, active compounds read low): 0.995
normalized growth (locus YJL168C, strain set2, active compounds read low): 0.995
normalized growth (locus YJL187C, strain SWE1 (second series), active compounds read low): 0.993
normalized growth (locus YJR043C, strain POL32, active compounds read low): 1.02
normalized growth [1]: 0.995
normalized growth (locus YKL009W, strain mrt4, active compounds read low): 1.01
normalized growth (locus YKL068W, active compounds read low): 1
normalized growth (locus YKL085W, strain MDH1 (second series), active compounds read low): 0.995
normalized growth (locus YKL085W, strain MDH1, active compounds read low): 0.995
normalized growth (locus YKL190W, strain CNB1, active compounds read low): 0.998
normalized growth (locus YKR001C, strain vps1, active compounds read low): 0.977
normalized growth (locus YLR039C, strain RIC1, active compounds read low): 0.764
normalized growth (locus YLR058C, strain SHM2, active compounds read low): 0.99
normalized growth (locus YLR102C, strain apc9, active compounds read low): 0.993
normalized growth (locus YLR262C, strain YPT6, active compounds read low): 0.805
normalized growth (locus YLR268W, strain sec22, active compounds read low): 0.983
normalized growth (locus YLR330W, strain CHS5, active compounds read low): 0.992
normalized growth (locus YLR371W, strain rom2, active compounds read low): 0.982
normalized growth (locus YLR418C, strain cdc73, active compounds read low): 0.906
normalized growth (locus YML016C, strain PPZ1, active compounds read low): 0.994
normalized growth (locus YML032C, strain rad52, active compounds read low): 1
normalized growth (locus YML124C, strain tub3, active compounds read low): 1
normalized growth (locus YMR078C, strain ctf18, active compounds read low): 0.983
normalized growth (locus YMR223W, strain ubp8, active compounds read low): 0.99
normalized growth [2]: 0.76
normalized growth (locus YNL067W, strain RPL9B, active compounds read low): 0.991
normalized growth (locus YNL233W, strain BNI4, active compounds read low): 0.984
normalized growth (locus YNL250W, strain rad50, active compounds read low): 1.02
normalized growth (locus YNL271C, strain bni1, active compounds read low): 0.998
normalized growth (locus YNL298W, strain CLA4, active compounds read low): 1.01
normalized growth (locus YNL307C, strain MCK1, active compounds read low): 0.991
normalized growth [3]: 1
normalized growth (locus YNR052C, strain pop2, active compounds read low): 0.99
normalized growth (locus YOL012C, strain htz1): 0.744
normalized growth (locus YOL147C, strain pex11, active compounds read low): 1
normalized growth (locus YOR061W, strain CKA2, active compounds read low): 0.997
normalized growth (locus YOR069W, strain VPS5, active compounds read low): 0.996
normalized growth (locus YOR136W, strain idh2, active compounds read low): 1.01
normalized growth (locus YOR144C, strain elg1, active compounds read low): 1
normalized growth (locus YOR184W, strain ser1, active compounds read low): 0.965
normalized growth (locus YOR316C, strain cot1, active compounds read low): 1.01
normalized growth (locus YPL055C, strain LGE1, active compounds read low): 1.01
normalized growth (locus YPR119W, strain clb2, active compounds read low): 1
normalized growth (locus YPR141C, strain kar3, active compounds read low): 0.992
normalized growth (locus YPR163C, strain tif3, active compounds read low): 1
normalized growth (locus YPR167C, strain met16, active compounds read low): 1
normalized growth (strain wtn01, active compounds read low): 0.995

CC(=O)NC1C(O)OC(COS(=O)(=O)O)C(OC2OC(C(=O)O)C(OC3OC(CO)C(OC4OC(C(=O)O)C(O)C(O)C4OS(=O)(=O)O)C(OS(=O)(=O)O)C3NS(=O)(=O)O)C(O)C2OS(=O)(=O)O)C1O (stereo not given)
normalized growth (locus YAL021C, strain ccr4, active compounds read low): 0.991
normalized growth (locus YAL026C, strain drs2, active compounds read low): 0.974
normalized growth (locus YAL030W, strain snc1, active compounds read low): 0.988
normalized growth (locus YBL061C, strain skt5, active compounds read low): 0.964
normalized growth (locus YBR009C, strain hhf1, active compounds read low): 0.989
normalized growth (locus YBR023C, strain chs3, active compounds read low): 0.971
normalized growth (locus YBR171W, strain sec66, active compounds read low): 0.957
normalized growth (locus YBR231C, strain swc5, active compounds read low): 0.991
normalized growth (locus YBR279W, strain paf1, active compounds read low): 0.981
normalized growth (locus YCL011C, strain gbp2, active compounds read low): 0.976
normalized growth (locus YCL016C, strain dcc1, active compounds read low): 0.971
normalized growth (locus YCL061C, strain MRC1, active compounds read low): 0.978
normalized growth (locus YCL069W, strain vba3, active compounds read low): 0.976
normalized growth (locus YCR088W, strain abp1, active compounds read low): 0.974
normalized growth (locus YDL005C, strain med2, active compounds read low): 0.978
normalized growth (locus YDL040C, strain nat1, active compounds read low): 0.973
normalized growth (locus YDR001C, strain nth1, active compounds read low): 0.976
normalized growth (locus YDR069C, strain doa4, active compounds read low): 0.978
normalized growth (locus YDR137W, strain rgp1, active compounds read low): 0.92
normalized growth (locus YDR159W, strain sac3, active compounds read low): 0.992
normalized growth (locus YDR195W, strain ref2): 0.965
normalized growth (locus YDR297W, strain sur2, active compounds read low): 0.981
normalized growth (locus YDR334W, strain swr1, active compounds read low): 0.96
normalized growth (locus YDR335W, strain msn5, active compounds read low): 0.978
normalized growth (locus YDR392W, strain spt3, active compounds read low): 0.979
normalized growth (locus YEL003W, strain gim4, active compounds read low): 0.978
normalized growth (locus YEL037C, strain rad23, active compounds read low): 0.978
normalized growth (locus YEL061C, strain CIN8 (second series), active compounds read low): 0.976
normalized growth (locus YER015W, strain faa2, active compounds read low): 0.986
normalized growth (locus YER016W, strain bim1, active compounds read low): 0.982
normalized growth (locus YER111C, strain swi4, active compounds read low): 0.968
normalized growth (locus YER155C, strain BEM2 (second series), active compounds read low): 0.975
normalized growth (locus YFR010W, strain ubp6, active compounds read low): 0.968
normalized growth (locus YGL167C, strain pmr1, active compounds read low): 0.97
normalized growth (locus YGL173C, strain kem1, active compounds read low): 0.966
normalized growth (locus YGL227W, strain vid30, active compounds read low): 0.975
normalized growth (locus YGL240W, strain doc1, active compounds read low): 0.996
normalized growth (locus YGL253W, strain hxk2, active compounds read low): 0.994
normalized growth (locus YHR013C, strain ard1, active compounds read low): 0.947
normalized growth (locus YHR027C, strain rpn1, active compounds read low): 0.979
normalized growth (locus YHR142W, strain chs7, active compounds read low): 0.957
normalized growth (locus YJL092W, strain hpr5, active compounds read low): 0.976
normalized growth (locus YJL095W, strain BCK1 (second series), active compounds read low): 0.979
normalized growth (locus YJL115W, strain asf1, active compounds read low): 0.967
normalized growth (locus YJL129C, strain trk1, active compounds read low): 0.986
normalized growth (locus YJL154C, strain vps35, active compounds read low): 0.974
normalized growth (locus YJL164C, strain tpk1, active compounds read low): 0.979
normalized growth (locus YJL166W, strain qcr8, active compounds read low): 0.982
normalized growth (locus YJL187C, strain SWE1, active compounds read low): 0.978
normalized growth (locus YKL160W, strain elf1, active compounds read low): 0.976
normalized growth (locus YKR026C, strain gcn3, active compounds read low): 0.978
normalized growth (locus YKR091W, strain srl3, active compounds read low): 0.984
normalized growth (locus YLL001W, strain dnm1, active compounds read low): 0.975
normalized growth (locus YLL026W, active compounds read low): 0.981
normalized growth (locus YLL041C, strain sdh2, active compounds read low): 0.982
normalized growth (locus YLR027C, strain aat2, active compounds read low): 0.982
normalized growth (locus YLR221C, strain rsa3, active compounds read low): 0.969
normalized growth (locus YLR258W, strain gsy2, active compounds read low): 0.986
normalized growth (locus YLR262C, strain YPT6 (second series), active compounds read low): 0.977
normalized growth (locus YLR320W, strain mms22, active compounds read low): 0.977
normalized growth (locus YLR342W, strain FKS1, active compounds read low): 0.98
normalized growth (locus YLR357W, strain rsc2, active compounds read low): 0.964
normalized growth (locus YLR370C, strain arc18, active compounds read low): 0.966
normalized growth (locus YLR384C, strain iki3, active compounds read low): 0.963
normalized growth (locus YML120C, strain ndi1, active compounds read low): 0.981
normalized growth (locus YMR058W, strain fet3, active compounds read low): 0.987
normalized growth (locus YMR125W, strain sto1, active compounds read low): 0.981
normalized growth (locus YMR129W, active compounds read low): 0.983
normalized growth (locus YMR205C, strain PFK2, active compounds read low): 0.982
normalized growth (locus YMR231W, strain pep5, active compounds read low): 0.967
normalized growth (locus YNL071W, strain lat1, active compounds read low): 0.983
normalized growth (locus YNL209W, strain ssb2, active compounds read low): 0.975
normalized growth (locus YNL248C, strain rpa49, active compounds read low): 0.98
normalized growth (locus YNL322C, strain KRE1 (second series), active compounds read low): 0.989
normalized growth (locus YNR049C, strain mso1, active compounds read low): 0.987
normalized growth (locus YOR001W, strain rrp6, active compounds read low): 0.97
normalized growth (locus YOR070C, strain gyp1, active compounds read low): 0.978
normalized growth (locus YOR080W, strain dia2, active compounds read low): 0.969
normalized growth (locus YOR083W, strain WHI5, active compounds read low): 0.986
normalized growth (locus YOR106W, strain vam3, active compounds read low): 0.984
normalized growth (locus YOR265W, strain rbl2, active compounds read low): 0.972
normalized growth (locus YOR270C, strain vph1, active compounds read low): 0.952
normalized growth (locus YOR290C, strain snf2, active compounds read low): 0.961
normalized growth (locus YPL051W, strain arl3, active compounds read low): 0.977
normalized growth (locus YPL078C, strain atp4, active compounds read low): 0.97
normalized growth (locus YPL106C, strain sse1, active compounds read low): 0.97
normalized growth (locus YPL240C, strain hsp82, active compounds read low): 0.982

O=c1onc2n1-c1cc(Br)ccc1OC2
normalized growth (locus YAL013W, strain DEP1, active compounds read low): 0.994
normalized growth (locus YAL040C, strain CLN3, active compounds read low): 0.991
normalized growth (locus YCL061C, strain MRC1 (second series), active compounds read low): 1.01
normalized growth (locus YDR363W, strain ESC2, active compounds read low): 0.995
normalized growth (locus YER002W, strain NOP16, active compounds read low): 1
normalized growth (locus YGR078C, strain PAC10, active compounds read low): 0.952
normalized growth [1]: 1
normalized growth (locus YMR263W, strain SAP30, active compounds read low): 1.01
normalized growth [2]: 0.989
normalized growth (locus YNL153C, strain GIM3, active compounds read low): 0.763 (active)
normalized growth (locus YNL175C, strain NOP13, active compounds read low): 1
normalized growth (locus YNL197C, strain WHI3, active compounds read low): 1.02
normalized growth (locus YNL224C, strain SQS1, active compounds read low): 1
normalized growth [3]: 0.998
normalized growth (locus YOR083W, strain WHI5 (second series), active compounds read low): 0.882
normalized growth (locus YPL241C, strain CIN2, active compounds read low): 1
